A selection: hits, their analogues and other compounds. The true share with any hit is near 3.8%.
ATXN2 expr inh – ATXN2 expression inhibition. HEK-293 ATXN2-luciferase reporter, luminescence, 24 h. Potency, µM (titrated, usually from 57 µM), inactives show top-dose activity change, negative = inhibition, actives largely listed as inhibitors. 360,000 tested, 0.72% active; note: % is set by controls: 0 for no effect and ±100 for the full control effect; nearly all actives have a fitted effect of over 55% in size
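qHTS (up to 57 uM final) was run with 24 h compound exposure of reporter cells at 37 °C. Each well was multiplexed: SteadyGlo luminescence measured ATXN2-luciferase expression after a fluorogenic Gly-Phe-AFC viability readout (25 uM final).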
HepG2 viability – counter-screen for TGF-b inhibitors: cytotoxicity in HepG2 cells. Potency, µM (highest dose often 46.1 µM), without a hit: at the top dose activity change, negative = cytotoxicity, most hits filed as cytotoxic. HepG2 CAGA-GFP viability, ATP luminescence, 18 h. 410,000 tested, 0.76% active
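HepG2 CAGA-GFP cells (1000/well, DMEM with 1% FBS) received compound, then TGF-beta at 500 pg/mL final, and were incubated 18 hours at 37 degrees C. Viability was read by CellTiter-Glo luminescence. Media-only wells were set as complete cell-killing and DMSO as no toxicity.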
Nrf2 block – Nrf2 pathway inhibition; A549 ARE-Fluc reporter, luciferase luminescence, 18-24 h; Potency, µM (series often up to 46 µM), for the others: top-dose activity change, negative = inhibition, most hits filed as inhibitors; 360,000 tested, 2.1% active; note: % is set by controls: 0 for no effect and ±100 for the full control effect; nearly all actives have a fitted effect of over 60% in size
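Two sequential reads on A549 ARE_Fluc cells exposed to compound for 18-24 h: a CellTiter-Fluor fluorescence read for viability, then a luciferase luminescence read for Nrf2/ARE activity.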
TGFb inhibitor – blocks TGF-b signaling | 410,000 tested, 1.2% active | Potency, µM (top dose mostly 46.1 µM), for the others: top-dose activity, negative = inhibition, most hits filed as inhibitors | HepG2 CAGA-GFP TGF-b/SMAD3 reporter, GFP fluorescence, 18 h; TGF-beta stimulated, 500 pg/mL final; note: % is set by controls: 0 for no effect and ±100 for the full control effect; nearly all actives have a fitted effect of over 65% in size
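GFP signal (ex488/em500-530) from TGF-beta-stimulated HEPG2 CAGA-GFP cells, 500 pg/mL final, 18 h at 37 degrees C in DMEM plus 1% FBS, normalized to unstimulated and DMSO-stimulated controls.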
A549 tox – kills or reduces viability of A549 cells in Nrf2 counter-screen | A549 ARE-Fluc cells, CellTiter-Fluor viability, 18-24 h | Potency, µM (top dose mostly 46 µM), without a hit: at the top dose activity change, negative = cytotoxicity, hits mostly inhibitors | 390,000 tested, 0.16% active; note: % is set by controls: 0 for no effect and ±100 for the full control effect
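A549 ARE-Fluc cells in 5% FBS OPTI-MEM, 5000 cells/well, rested 2 h then exposed to compounds in concentration-response for 18-24 h at 37 °C. Viability by CellTiter-Fluor fluorescence (Ex 405/Em 525) after 30 min; luciferase luminescence (BugLite, 15 min, RT) read afterwards.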
ATXN viability – reduces viability in counter-screen for ATXN expression inhibitors. S2 cells (HEK-293 line with an ATXN2-luciferase reporter) viability, CellTiter-Fluor protease fluorescence, 24 h. Potency, µM (highest dose often 56.7 µM), usual class: cytotoxic. 400,000 tested, 0.49% active. AID 651635; note: nearly all actives have a fitted effect of over 40% in size
Active calls of the source: *; ! = a repeat was not active; [ ] = remark or other dose. Calls come from the whole dose curve; as a rule, active = well fitted curve in the direction sought with a large enough effect; inconclusive = small, poorly fitted or top-dose-only effect, or another doubt; inactive = no such curve, though single readings can be large; an effect the other way counts as inactive or inconclusive. Potency is the fitted concentration of half-maximal effect.

`CC[C@@H](NC(=O)[C@H](Cc1ccccc1)NC(=O)CC[C@H]1O[C@@H](n2ccc(=O)[nH]c2=O)[C@H](O)[C@@H]1O)c1ccccc1` gave ATXN2 expr inh 4%, HepG2 viability 0%, TGFb inhibitor 6% and ATXN viability inactive.
`COc1ccc(-c2nc(C#N)c(NCCCN(C)C)o2)cc1OC` gave ATXN2 expr inh 1%, HepG2 viability 7%, Nrf2 block -3%, TGFb inhibitor 7%, A549 tox 14% and ATXN viability inactive.
For CCn1c(/C=C/Nc2ccccc2)[n+](CC)c2cc(Cl)c(Cl)cc21 the results were ATXN2 expr inh inconclusive, HepG2 viability -93%, Nrf2 block 17%, TGFb inhibitor inconclusive, A549 tox inconclusive and ATXN viability 32µM*.
Screening CCN(C[C@H]1N[C@@](Cc2ccccc2)(C(=O)OC)[C@H]2C(=O)N(Cc3ccccc3)C(=O)[C@@H]12)C(=O)C1CCCCC1 returned ATXN2 expr inh -13%, HepG2 viability -15%, Nrf2 block 15µM*, TGFb inhibitor 4%, A549 tox inconclusive and ATXN viability inactive.
For Cc1cc(=O)[nH]c2nnc(SCC(N)=O)n12 the results were HepG2 viability 0%, TGFb inhibitor -15% and A549 tox -11%.
`O=C(Cc1ccccc1)N(Cc1cccnc1)c1nc2c(Cl)cccc2s1` gave HepG2 viability -6%, TGFb inhibitor -27% and A549 tox -15%.
Screening CC(C)c1nnc(NC(=O)CCS(=O)(=O)Cc2ccccc2)s1 returned ATXN2 expr inh 28%, HepG2 viability -8%, Nrf2 block 18%, TGFb inhibitor 25%, A549 tox 9% and ATXN viability inactive.
For Cn1c(=O)c2ncn(CC(=O)N/N=C/c3ccco3)c2n(C)c1=O the results were ATXN2 expr inh inconclusive, HepG2 viability 18%, Nrf2 block inconclusive, TGFb inhibitor 7%, A549 tox 1% and ATXN viability inactive.
Cc1cc(C)cc(NS(=O)(=O)c2ccc3[nH]cc(C(=O)NCc4ccco4)c(=O)c3c2)c1 was read as ATXN2 expr inh inconclusive, HepG2 viability -51%, Nrf2 block 16µM*, TGFb inhibitor inconclusive, A549 tox -11% and ATXN viability inconclusive.
Cc1sc(NC(=O)CSc2nc(N)n(CC(=O)c3ccccc3)n2)c(C#N)c1C was read as ATXN2 expr inh 10%, HepG2 viability -28%, Nrf2 block inconclusive, TGFb inhibitor -19%, A549 tox -25% and ATXN viability inactive.
For O=C(CCS(=O)(=O)c1ccc(F)cc1)Nc1nccs1 the results were HepG2 viability -18%, TGFb inhibitor -18% and ATXN viability inactive.
Screening CC1CCCC(C)N1/N=C/c1ccc(C#N)cc1 (centres undefined) returned ATXN2 expr inh -7%, HepG2 viability 0%, Nrf2 block 13%, TGFb inhibitor -1%, A549 tox 0% and ATXN viability inactive.
For COc1ccc(-c2nnc(COc3ccc4ccccc4c3)o2)cc1OC the results were ATXN2 expr inh -4%, HepG2 viability -36%, Nrf2 block 23µM*, TGFb inhibitor 22% and ATXN viability inactive.
Screening O=C(Nc1ccc(S(=O)(=O)N2CCN(Cc3ccccc3)CC2)cc1)c1cnccn1 returned ATXN2 expr inh -21%, HepG2 viability 5%, Nrf2 block 4.1µM*, TGFb inhibitor 0%, A549 tox -13% and ATXN viability inactive.
`CCCN1C(=O)C(Cc2nc3ccccc3c(=O)n2CC)c2cc(Br)ccc21` (centres undefined) gave HepG2 viability -30%, Nrf2 block -3%, TGFb inhibitor 7.9µM* and A549 tox -7%.
For COc1ccc(SN=C2C(C)=CC(=O)C=C2C)cc1 the results were ATXN2 expr inh inconclusive, HepG2 viability -17%, Nrf2 block inconclusive, TGFb inhibitor -5%, A549 tox 1% and ATXN viability inactive.
`O=C(Nc1nnc(-c2ccco2)o1)c1ccc([N+](=O)[O-])s1` gave ATXN2 expr inh inconclusive, HepG2 viability -56%, Nrf2 block 21µM*, TGFb inhibitor inconclusive, A549 tox inconclusive and ATXN viability inconclusive.
CC(=O)NC(CCS(C)(=O)=O)C(=O)Nc1cccc(Cl)c1Cl (centres undefined) was read as ATXN2 expr inh 6%, HepG2 viability -5%, Nrf2 block 14%, TGFb inhibitor -7%, A549 tox 6% and ATXN viability inactive.
`CN(Cc1ccccc1)S(=O)(=O)c1ccc2[nH]c3c(c2c1)CCCCC3` gave ATXN2 expr inh -36%, HepG2 viability -20%, Nrf2 block 16µM*, TGFb inhibitor inconclusive, A549 tox 2% and ATXN viability inactive.
Screening COc1ccc(-n2ncc(C(=O)Nc3ccc4c(c3)OCO4)c2C2CCN(C(=O)OC(C)(C)C)CC2)cc1 returned HepG2 viability -21%, Nrf2 block inconclusive, TGFb inhibitor -12% and A549 tox -19%.
`Cn1cnc2c(cnn2C)c1=N` gave ATXN2 expr inh -8%, HepG2 viability 2%, Nrf2 block -4%, TGFb inhibitor -4%, A549 tox 0% and ATXN viability inactive.
Screening CCn1c(=NC(=O)CCS(=O)(=O)c2ccccc2)sc2cccc(OC)c21 returned ATXN2 expr inh -27%, HepG2 viability -15%, Nrf2 block inconclusive, TGFb inhibitor -25%, A549 tox -23% and ATXN viability inactive.
`CCCN1C(=O)C(=O)c2cc(Cl)ccc21` gave ATXN2 expr inh inconclusive, HepG2 viability -78%, Nrf2 block 4%, TGFb inhibitor 13µM*, A549 tox 1% and ATXN viability inconclusive.
`CC(C)=NOc1cc(NC(=O)CCl)cc([N+](=O)[O-])c1` gave ATXN2 expr inh inconclusive, HepG2 viability -79%, Nrf2 block 4%, TGFb inhibitor 6.3µM*, A549 tox -6% and ATXN viability 25µM*.
COc1ccc(CC(N)c2csc(Nc3cc(Oc4ccccc4)ncn3)n2)cc1 (centres undefined) was read as ATXN2 expr inh inconclusive, HepG2 viability 18µM*, TGFb inhibitor inconclusive and ATXN viability inconclusive.
For CCSc1nn(CC(=O)Nc2cccc(Cl)c2)c(N)c1S(=O)(=O)c1ccc(OC)cc1 the results were ATXN2 expr inh inconclusive, HepG2 viability -27%, Nrf2 block 18µM*, TGFb inhibitor inconclusive, A549 tox inconclusive and ATXN viability inconclusive.
